Here are results for 4 compounds from PubChem BioAssay (NCATS).

The target of assay [1] is Lysosomal acid glucosylceramidase (Homo sapiens) (UniProt P04062). Nature of the assay: Glucocerebrosidase-p2 (AID 348; in the data active = potency below about 10 µM; also: potency is read from the fitted curve at half-maximal effect). The following applies: purified GBA, blue fluorogenic substrate, 40 min. The method in brief: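 Compounds titrated from 0.6 nM upwards against 0.2 nM enzyme in pH 5.9 citric acid/KH2PO4, taurocholate, tween-20; blue fluorogenic substrate 80 uM, 40 min room temperature, stopped and read Ex 365/Em 440 for AC50.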

A short description of assay [2]: AP1 Signaling Pathway (AID 357).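 Also: ME-180 reporter cells stimulated with EGF at its EC50 level; % is scaled to controls: 0 for no effect and ±100 for the full control effect.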 The following applies: ME-180 AP-1-bla reporter, EGF-induced, beta-lactamase ratio, 5 h; at 7.69 µM (top of the series) unless noted. Summed up:
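Titration-series screen for positive or negative modulators of EC50 EGF-induced signaling in ME-180 cells carrying an AP-1-driven beta-lactamase reporter. After 5 hours at 37 degrees Celsius, CCF4 460nm/530nm emission ratio gave %Activity; AC50 values derived.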

Assay [3] has as its target Cytochrome P450 1A2 (Homo sapiens) (UniProt P05177). Nature of the assay: p450-cyp1a2 (AID 410; calls by dose curve; also: potency is read from the fitted curve at half-maximal effect;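 as to activity change, negative = inhibition: -100% = full effect of reference inhibitor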). The following applies: recombinant CYP1A2, luciferin-ME demethylation, luminescence; series mostly up to 57 µM. Summed up:
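Luminescent readout of luciferin formed from Luciferin-ME by human CYP1A2; data normalized against complete inhibition by 57 uM furafylline. Enzyme 20nM, substrate 100uM at Km, 100mM KPO4 buffer, 60 min reaction at room temperature.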

The nature of assay [4]: Stat Signaling Pathway (AID 446).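 Also: ME-180 cervical cancer cells given 40 pM IL-6 alongside compound; SIE-controlled beta-lactamase reporter measured as 460/530 nm FRET emission ratio; % is scaled to controls: 0 for no effect and ±100 for the full control effect.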 The following applies: ME-180 SIE beta-lactamase reporter, IL-6 stimulated, 5 h; at 7.69 µM (top of the series) unless noted. Summed up: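 IL-6/STAT signaling read in ME-180 cells via an SIE beta-lactamase reporter. Stimulus was 40 pM IL-6 (its AC50) for 5 hrs, so both activation and inhibition register.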
Assay [5] addresses Glucocorticoid receptor (Homo sapiens) (UniProt P04150). Kind of assay: GR-EFC Redistribution (AID 451; calls by dose curve; also: potency is read from the fitted curve at half-maximal effect). The following applies: CHO-K1 GR-EFC translocation, beta-gal luminescence, 2 h. Summed up: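 Translocation of GR-ED fusion to nuclear EA restores b-gal, read by luminescence after 1 h room-temperature detection. Engineered CHO-K1 biosensor cells, 1,000/well, exposed 2 h at 37 C to titrations up to 46 uM final.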

In assay [6] the target is Mitogen-activated protein kinase 10 (Mus musculus) (UniProt Q61831). Nature of the assay: JNK3 AlphaScreen Assay (AID 530).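 Also: kinase came from lysate of stimulated human HepG2 cells; signal reports phosphorylation of biotinylated GST-cJun 1-79 at Ser73 with 10 µM ATP; % is scaled to controls: 0 for no effect and ±100 for the full control effect.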 The following applies: JNK3 lysate, c-Jun phosphorylation; series mostly up to 57.1 µM. Summed up: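 Compound titrations were preincubated 15 minutes at room temperature with substrate, antibody and pre-activated JNK3-containing HepG2 lysate. Reactions were started with 10 uM ATP and stopped with EDTA-containing bead buffer for AlphaScreen detection.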

For assay [7], the target named is 3',5'-cyclic-AMP phosphodiesterase 4B (Homo sapiens) (UniProt Q07343). Nature of the assay: qHTS Assay for Inhibitors of PDE-IV (AID 607; active = well fitted activation curve with a large enough effect in the main read-out, with a control signal flat, not every such curve was filed as active; also: % of control where 0% means no effect). The following applies: HEK293 ACTOne CNG channel cells, membrane potential fluorescence; series mostly up to 22.9 µM. The method in brief: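 Live HEK293 cells with a modified cyclic nucleotide-gated (CNG) channel report intracellular cAMP via membrane-potential dye fluorescence (ex 535/em 590 nm). Endogenous PDE-IV was targeted. Compounds were tested at up to 22.9 uM final; RO 20-1724 100 uM served as control.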

Assay [8] has as its target Cytochrome P450 2C9 (Homo sapiens) (UniProt P11712). Kind of assay: qHTS Assay for Inhibitors and Substrates of Cytochrome P450 2C9 (AID 883; active = well fitted curve in the direction sought with a large enough effect; an effect the other way counts as inactive or inconclusive; also: potency is read from the fitted curve at half-maximal effect; nearly all actives have a fitted effect of over 60% in size). The following applies: recombinant CYP2C9, luciferin-H luminescence, 60 min; series mostly up to 57.1 µM. Summed up:
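Inhibition of CYP2C9 is scored as loss of luminescence, with 57uM sulphaphenazole defining 100% inhibition. Substrate Luciferin-H is used at 100uM, equal to its KM; enzyme at 10nM in 25mM KPO4, 60 min at 37C with NADPH regeneration.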

The target in assay [9] is Cytochrome P450 3A4 (Homo sapiens) (UniProt P08684). Nature of the assay: qHTS Assay for Inhibitors and Substrates of Cytochrome P450 3A4 (AID 884; active = well fitted curve in the direction sought with a large enough effect; an effect the other way counts as inactive or inconclusive; also: potency is read from the fitted curve at half-maximal effect; nearly all actives have a fitted effect of over 50% in size). The following applies: recombinant CYP3A4, Luciferin-PPXE luminescence; series mostly up to 57.1 µM. Summed up:
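20 nM human CYP3A4 with 25 uM Luciferin-PPXE (at KM) in 200 mM KPO4, preincubated 10 min with compound; NADPH regeneration started a 60 min RT reaction. Luciferin detected by luminescence, normalized to 57 uM ketoconazole as full inhibition.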

For assay [10] the target is unchanged. Kind of assay: qHTS Assay for Activators of Cytochrome P450 3A4 (AID 885; active = well fitted curve in the direction sought with a large enough effect; an effect the other way counts as inactive or inconclusive; also: nearly all actives have a fitted effect of over 65% in size). The following applies: recombinant CYP3A4, Luciferin-PPXE luminescence, 60 min; series mostly up to 57.1 µM. The method in brief: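 Quantitative HTS format: compounds preincubated with 20nM human CYP3A4 and Luciferin-PPXE substrate at KM, reaction started by NADPH regeneration, stopped after 60 min, luciferase luminescence read 20 min later.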

Assay [11] deals with Cytochrome P450 2D6 (Homo sapiens) (UniProt P10635). Kind of assay: qHTS Assay for Inhibitors and Substrates of Cytochrome P450 2D6 (AID 891; active = well fitted curve in the direction sought with a large enough effect; an effect the other way counts as inactive or inconclusive; also: potency is read from the fitted curve at half-maximal effect; nearly all actives have a fitted effect of over 60% in size). The following applies: recombinant CYP2D6, luciferin-ME EGE luminescence; series mostly up to 57.1 µM. The method in brief:
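Human CYP2D6 (5 nM) with 30 uM Luciferin-ME EGE (at Km) in 100 mM KPO4, compound preincubated 10 min, then NADPH regeneration system for 60 min at room temperature. Luciferin read by luminescence; normalized to 1.43 uM quinidine.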

Assay [12] is described as follows: qHTS Assay for Identification of Small Molecule Agonists for Hypoxia Response Element Signaling Pathway (AID 914; active = well fitted activation curve with a large enough effect in the signal ratio, with a control signal flat, not every such curve was filed as active; the % refers to the signal ratio; also: % of control where 0% means no effect). The following applies: ME-180 (cervical carcinoma) HRE-bla reporter, beta-lactamase ratio, CoCl2, 17 h; activation: stronger effect = higher value. Summed up: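 A beta-lactamase reporter under hypoxia response element control in ME-180 cells served as the system. Compound titrations plus EC50 CoCl2 ran 17 h at 37 degrees Celsius; AC50 values were fitted from %Activity.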

Assay [13] in a line: qHTS Assay for Lipid Storage Modulators (AID 1519; calls by dose curve). The following applies: Drosophila S3 cells, BODIPY lipid droplet/cell ratio, laser cytometry, cells loaded with oleic acid; for activity change, negative = inhibition: at 57.5 µM (top of the series). The method in brief:
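Cells seeded at 5,000 per well were treated with compounds over a concentration series and loaded with oleic acid (400 uM, as added). Lipid droplet fluorescence (488 nm excitation, 500-530 nm channel) was read by laser-scanning cytometry and normalized to 20 uM Triacsin C.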

Assay [14] is described as follows: Primary qHTS for small molecule stabilizers of the endoplasmic reticulum resident proteome: Secreted ER Calcium Modulated Protein (SERCaMP) assay (AID 1508630; active = well fitted curve in the direction sought with a large enough effect; an effect the other way counts as inactive or inconclusive; also: % is scaled to controls: 0 for no effect and ±100 for the full control effect). The following applies: SH-SY5Y GLuc-SERCaMP (Gaussia luciferase released on ER calcium loss) secretion, thapsigargin, luminescence; series mostly up to 38.4 µM. Summed up:
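GLuc-SERCaMP-expressing SH-SY5Y cells, pretreated 16 h with compound, are challenged with thapsigargin to empty ER calcium stores; after 4 h, coelenterazine is added directly to the medium and luminescence is imaged.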

Setting [15] is: measured here: cell count channel max response.
The mark [16] stands for this setting: measured here: lipid channel max response.

Results filed as inconclusive are left out. Calls of active or inactive are those of the source. Unless noted, calls follow the shape of the dose curve; as a rule, active = well fitted curve in either direction with a large enough effect (not every such curve was filed as active); inconclusive = small, poorly fitted or top-dose-only effect, or another doubt; inactive = flat fitted curve, though single readings scatter.

Sequence of 3',5'-cyclic-AMP phosphodiesterase 4B (Homo sapiens) (Q07343 whole entry, looked up): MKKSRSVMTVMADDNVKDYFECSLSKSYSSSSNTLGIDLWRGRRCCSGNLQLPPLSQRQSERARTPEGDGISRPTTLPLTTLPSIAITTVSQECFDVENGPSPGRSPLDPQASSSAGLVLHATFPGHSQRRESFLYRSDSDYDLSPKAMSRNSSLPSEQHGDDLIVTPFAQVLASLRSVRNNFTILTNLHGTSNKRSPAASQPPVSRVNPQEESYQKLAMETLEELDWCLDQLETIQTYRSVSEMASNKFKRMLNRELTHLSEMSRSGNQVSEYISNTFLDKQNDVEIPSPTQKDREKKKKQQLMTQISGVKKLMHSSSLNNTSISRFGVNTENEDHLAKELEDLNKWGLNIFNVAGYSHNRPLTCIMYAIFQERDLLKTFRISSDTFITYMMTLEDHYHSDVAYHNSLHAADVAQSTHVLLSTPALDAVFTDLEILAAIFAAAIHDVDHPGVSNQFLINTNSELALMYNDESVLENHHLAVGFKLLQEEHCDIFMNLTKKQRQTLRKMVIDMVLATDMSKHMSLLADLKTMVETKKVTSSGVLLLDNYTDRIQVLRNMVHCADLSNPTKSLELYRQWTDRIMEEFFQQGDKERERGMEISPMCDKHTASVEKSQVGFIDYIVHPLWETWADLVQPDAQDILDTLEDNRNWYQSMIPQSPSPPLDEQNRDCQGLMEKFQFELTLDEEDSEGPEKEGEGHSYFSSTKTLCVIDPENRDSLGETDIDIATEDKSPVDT
Sequence of Cytochrome P450 1A2 (Homo sapiens) (P05177 whole entry, looked up): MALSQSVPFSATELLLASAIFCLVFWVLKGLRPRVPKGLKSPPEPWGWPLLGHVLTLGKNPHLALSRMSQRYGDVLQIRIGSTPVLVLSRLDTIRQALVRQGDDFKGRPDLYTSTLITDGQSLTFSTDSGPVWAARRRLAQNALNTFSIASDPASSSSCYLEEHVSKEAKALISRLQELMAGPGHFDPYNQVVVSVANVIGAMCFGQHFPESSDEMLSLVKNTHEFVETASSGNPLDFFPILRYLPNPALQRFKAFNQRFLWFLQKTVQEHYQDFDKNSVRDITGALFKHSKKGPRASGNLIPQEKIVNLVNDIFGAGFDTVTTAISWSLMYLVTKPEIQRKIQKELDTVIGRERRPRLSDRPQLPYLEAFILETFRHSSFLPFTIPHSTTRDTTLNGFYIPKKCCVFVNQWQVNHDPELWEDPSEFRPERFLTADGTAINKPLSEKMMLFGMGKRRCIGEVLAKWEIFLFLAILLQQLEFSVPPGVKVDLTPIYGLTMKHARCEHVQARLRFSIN
Sequence of Glucocorticoid receptor (Homo sapiens) (P04150 whole entry, looked up, the tested form may be a part): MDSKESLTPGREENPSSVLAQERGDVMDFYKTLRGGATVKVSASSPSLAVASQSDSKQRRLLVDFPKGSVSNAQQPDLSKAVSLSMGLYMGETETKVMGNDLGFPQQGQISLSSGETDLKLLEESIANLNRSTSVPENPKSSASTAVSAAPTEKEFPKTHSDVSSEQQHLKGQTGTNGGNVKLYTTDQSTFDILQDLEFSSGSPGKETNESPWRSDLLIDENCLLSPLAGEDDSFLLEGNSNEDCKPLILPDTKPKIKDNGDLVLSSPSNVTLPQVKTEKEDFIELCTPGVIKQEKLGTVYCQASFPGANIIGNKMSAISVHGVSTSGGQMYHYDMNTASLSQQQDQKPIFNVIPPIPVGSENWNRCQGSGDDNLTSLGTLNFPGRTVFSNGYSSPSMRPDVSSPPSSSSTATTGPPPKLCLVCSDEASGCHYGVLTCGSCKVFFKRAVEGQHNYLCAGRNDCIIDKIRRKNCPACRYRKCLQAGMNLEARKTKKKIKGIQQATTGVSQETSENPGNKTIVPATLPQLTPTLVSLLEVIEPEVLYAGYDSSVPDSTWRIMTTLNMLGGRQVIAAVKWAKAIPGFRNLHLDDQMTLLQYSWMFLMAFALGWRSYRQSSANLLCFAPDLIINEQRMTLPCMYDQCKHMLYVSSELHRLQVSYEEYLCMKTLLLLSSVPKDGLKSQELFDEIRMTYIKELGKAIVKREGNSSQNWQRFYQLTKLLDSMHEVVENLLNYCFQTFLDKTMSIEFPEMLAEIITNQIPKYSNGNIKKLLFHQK
Sequence of Lysosomal acid glucosylceramidase (Homo sapiens) (P04062 whole entry, looked up): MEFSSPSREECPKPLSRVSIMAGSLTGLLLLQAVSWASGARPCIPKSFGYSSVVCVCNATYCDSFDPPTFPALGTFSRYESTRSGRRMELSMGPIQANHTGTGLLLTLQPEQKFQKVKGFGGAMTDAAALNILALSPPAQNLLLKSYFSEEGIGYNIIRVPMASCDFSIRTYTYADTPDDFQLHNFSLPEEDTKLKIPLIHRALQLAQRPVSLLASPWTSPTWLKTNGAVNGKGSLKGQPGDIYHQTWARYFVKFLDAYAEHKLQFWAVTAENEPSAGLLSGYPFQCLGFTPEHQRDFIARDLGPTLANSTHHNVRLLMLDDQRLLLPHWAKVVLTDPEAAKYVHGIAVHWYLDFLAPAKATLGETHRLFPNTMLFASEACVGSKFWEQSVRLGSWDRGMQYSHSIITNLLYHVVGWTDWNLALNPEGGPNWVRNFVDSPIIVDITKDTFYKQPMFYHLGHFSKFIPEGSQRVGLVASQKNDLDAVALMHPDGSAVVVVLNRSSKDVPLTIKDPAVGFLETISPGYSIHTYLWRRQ
Sequence of Cytochrome P450 3A4 (Homo sapiens) (P08684 whole entry, looked up): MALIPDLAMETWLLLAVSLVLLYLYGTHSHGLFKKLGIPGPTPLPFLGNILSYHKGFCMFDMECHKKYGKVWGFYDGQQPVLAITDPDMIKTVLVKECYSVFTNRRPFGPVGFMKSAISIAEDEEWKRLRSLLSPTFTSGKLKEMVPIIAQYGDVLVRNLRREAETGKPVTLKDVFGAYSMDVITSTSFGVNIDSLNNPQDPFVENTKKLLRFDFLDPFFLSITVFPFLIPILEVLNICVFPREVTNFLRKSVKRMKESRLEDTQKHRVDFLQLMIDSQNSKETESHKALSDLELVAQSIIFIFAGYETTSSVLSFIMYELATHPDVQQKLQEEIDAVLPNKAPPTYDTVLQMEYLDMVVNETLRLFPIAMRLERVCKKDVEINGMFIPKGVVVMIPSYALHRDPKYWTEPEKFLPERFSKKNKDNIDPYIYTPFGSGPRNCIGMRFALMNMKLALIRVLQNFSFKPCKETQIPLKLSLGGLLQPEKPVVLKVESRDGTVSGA
Sequence of Cytochrome P450 2D6 (Homo sapiens) (P10635 whole entry, looked up): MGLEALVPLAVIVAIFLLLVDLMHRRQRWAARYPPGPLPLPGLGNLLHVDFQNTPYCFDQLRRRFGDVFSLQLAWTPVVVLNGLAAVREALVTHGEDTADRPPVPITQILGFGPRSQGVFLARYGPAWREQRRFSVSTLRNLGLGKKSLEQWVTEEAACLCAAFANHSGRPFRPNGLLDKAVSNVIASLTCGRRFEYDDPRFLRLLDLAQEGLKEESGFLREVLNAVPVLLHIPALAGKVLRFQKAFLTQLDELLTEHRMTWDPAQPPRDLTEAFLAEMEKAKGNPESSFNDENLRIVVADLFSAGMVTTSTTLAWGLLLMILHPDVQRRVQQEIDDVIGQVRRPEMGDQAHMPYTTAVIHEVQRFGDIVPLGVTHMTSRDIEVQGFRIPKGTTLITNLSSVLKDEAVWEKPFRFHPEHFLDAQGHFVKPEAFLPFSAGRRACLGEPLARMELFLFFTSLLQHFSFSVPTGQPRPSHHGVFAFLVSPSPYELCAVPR
Sequence of Cytochrome P450 2C9 (Homo sapiens) (P11712 whole entry, looked up): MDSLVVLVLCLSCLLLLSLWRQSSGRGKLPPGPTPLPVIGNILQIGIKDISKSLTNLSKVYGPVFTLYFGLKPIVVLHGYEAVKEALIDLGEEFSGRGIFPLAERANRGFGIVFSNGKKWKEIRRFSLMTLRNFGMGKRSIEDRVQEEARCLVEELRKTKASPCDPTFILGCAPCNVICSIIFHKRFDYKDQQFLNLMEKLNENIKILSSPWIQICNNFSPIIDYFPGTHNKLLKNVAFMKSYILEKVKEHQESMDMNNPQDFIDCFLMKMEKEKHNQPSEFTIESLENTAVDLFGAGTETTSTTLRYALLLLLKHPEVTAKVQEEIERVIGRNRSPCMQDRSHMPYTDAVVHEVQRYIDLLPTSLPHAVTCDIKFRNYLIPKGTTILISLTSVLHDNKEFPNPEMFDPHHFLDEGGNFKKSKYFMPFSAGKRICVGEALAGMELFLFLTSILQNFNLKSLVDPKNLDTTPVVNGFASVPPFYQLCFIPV

Regarding `O=C(c1ccncc1)N1CCC2(CCCN(Cc3ccncc3)C2)CC1`, the Potency in [1] was > 11.4 µM (inactive); in assay [3] it was 6.31 µM (active); in assay [5] it was > 46 µM (inactive); in assay [8], 5.01 µM (active); in assay [9], 5.01 µM (active); in [11], 6.31 µM (active). For the same compound, the results for the activity change, negative = inhibition in [2] and in assay [13] were -5.21% (inactive) and 2.08% (inactive), respectively. The activity, negative = inhibition in assay [4] is 4.83% (inactive). For the same compound, the Potency entry in assay [6], in [7] and in [10] was “inactive” in each case. Further, in assay [12], the activation is 2.4% (inactive). Moreover, the max response in assay [13] (setting [15]) is 1.67%; in assay [13] (setting [16]), 8.27%. For the same compound, the outcome in [14] was inactive.
Turning to `COc1ccc(C(=O)N2CCC3(CCN(Cc4ccccc4OC)CC3)CC2)cc1`, the results for the Potency in assay [1] and in assay [5] were > 11.4 µM (inactive) and > 46 µM (inactive), respectively. The activity change, negative = inhibition in assay [2] is -0.655% (inactive); in assay [13] it was 2.01% (inactive). Besides, the Potency entry in assay [3], in assay [6] and in assay [7] was “inactive” throughout. The activity, negative = inhibition in [4] is -4.81% (inactive). Further, the max response in assay [13] (setting [15]) was 10.3%; in assay [13] (setting [16]) it was 16.6%. For the same compound, the outcome in [14] was inactive.
Regarding `CC(C)CN1CCC2(CC1)CCN(C(=O)c1cc(C(F)(F)F)cc(C(F)(F)F)c1)CC2`, the values for the Potency in assay [1] and in [5] were > 11.4 µM (inactive) and > 46 µM (inactive), respectively. In addition, the activity change, negative = inhibition in assay [2] was 3.4% (inactive); in assay [13], -2.84% (inactive). Moreover, the Potency entry in assay [3], in assay [6] and in [7] was “inactive” in each case. Moreover, in [4], the activity, negative = inhibition was 0.414% (inactive). Besides, the max response in assay [13] (setting [15]) was -18.2%; in assay [13] (setting [16]), -17.3%. Further, in assay [14], the result was inactive.
For `COCC(=O)N1CCC2(CCCN(Cc3ccccc3OC)C2)CC1`, the Potency is > 11.4 µM (inactive) in [1] and > 46 µM (inactive) in [5]. Moreover, the activity change, negative = inhibition in [2] is -2.02% (inactive); in [13], -6.35% (inactive). Moreover, the Potency result in assay [3], in assay [6] and in assay [7] was “inactive” in each case. Further, the activity, negative = inhibition in assay [4] is 10.7% (inactive). For the same compound, the max response came to 2.52% in assay [13] (setting [15]) and 0.269% in assay [13] (setting [16]). In assay [14], the result was inactive.
